The values below come from PubChem BioAssay.

The test system of assay [1] is Plasmodium falciparum Sir2 (PF13_0152, Sir2A). The assay can be described thus: Plasmodium falciparum Sir2A binding compounds – biochemical, small-molecule microarray, 635 nm fluorescence, primary screen (AID 1098).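 Further: score merges spot fluorescence intensity with its signal-to-noise ratio.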 As to conditions: fluorescence 635 nm, higher = more signal.
A short description of assay [2]: probe aDKK1 binding to arrayed compounds – biochemical, biotinylated probe, 635/667 nm fluorescence, primary screen (AID 1099).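 Further: score merges 667nm spot fluorescence with signal to noise across triplicate slides; reference of the scale not given here.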 Particulars: small-molecule microarray, higher = more signal.
The nature of assay [3]: probe aCHRDL2 binding to arrayed compounds – biochemical, biotinylated probe, 635/667 nm fluorescence, primary screen (AID 1100). Particulars: small-molecule microarray, higher = more signal.
Assay [4] can be described thus: change in splice reporter luminescence, either direction, cell-based, HEK293, spliceosome inhibition project, primary screen (AID 1101).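 Further: HEK293 cells carrying a splicing-competent luciferase reporter gene; test concentration not given here.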 As to conditions: HEK293 splicing luciferase reporter, 24 h, higher = more signal, called active from +8 up or from −8 down. (Reporter assays use an easily measured gene product as a stand-in for the process of interest.)
For assay [5], the target named is Fibroblast growth factor 10 (Homo sapiens) (UniProt O15520). The assay can be described thus: compounds binding fibroblast growth factor 10 – biochemical, small-molecule microarray, 635 nm fluorescence, primary screen (AID 1102). Particulars: FGF10 binding, fluorescence 635 nm, higher = more signal.
The subject of assay [6] is glycogen synthase kinase-3 (GSK3A per assay name; protocol says GSK3B). The assay can be described thus: compounds binding glycogen synthase kinase-3 – biochemical, small-molecule microarray, 635 nm fluorescence, GSK3A, primary screen (AID 1103). Further: the record names both GSK3A and GSK3B. As to conditions: fluorescence 635 nm, higher = more signal.
The target of assay [7] is Epidermal growth factor receptor (Homo sapiens) (UniProt P00533). Kind of assay: compounds binding epidermal growth factor receptor – biochemical, small-molecule microarray, 635 nm fluorescence, primary screen (AID 1104).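 Further: score merges 667 nm emission intensity with spot signal to noise over triplicate slides.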 Particulars: EGFR binding, higher = more signal.
Assay [8] concerns the target Follistatin-related protein 3 (Homo sapiens) (UniProt O95633). Kind of assay: compounds binding follistatin-related protein 3 – biochemical, small-molecule microarray, 635 nm fluorescence, primary screen (AID 1105).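 Further: score merges emission near 667 nm and signal to noise per printed spot across three slides.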 As to conditions: FSTL3 binding, higher = more signal.
For assay [9], the target named is Dickkopf-related protein 1 (Homo sapiens) (UniProt O94907). Kind of assay: small molecules binding DKK1 protein – biochemical, small-molecule microarray, 635 nm fluorescence scan, primary screen (AID 1106).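 Further: score merges emission near 667 nm with signal to noise over three replicate slides.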 As to conditions: higher = more signal.
Assay [10] relates to Inhibin beta A chain (activin A). Kind of assay: small molecules binding activin A – biochemical, small-molecule microarray, 635 nm fluorescence scan, primary screen (AID 1107).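 Further: mouse activin A protein probed at 4.33 µg/mL on printed slides; score merges bound-protein fluorescence near 667 nm with spot signal-to-noise.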 As to conditions: INHBA, higher = more signal.

Activity calls are given as the source filed them.

Sequence of Dickkopf-related protein 1 (Homo sapiens) (O94907 whole entry, looked up): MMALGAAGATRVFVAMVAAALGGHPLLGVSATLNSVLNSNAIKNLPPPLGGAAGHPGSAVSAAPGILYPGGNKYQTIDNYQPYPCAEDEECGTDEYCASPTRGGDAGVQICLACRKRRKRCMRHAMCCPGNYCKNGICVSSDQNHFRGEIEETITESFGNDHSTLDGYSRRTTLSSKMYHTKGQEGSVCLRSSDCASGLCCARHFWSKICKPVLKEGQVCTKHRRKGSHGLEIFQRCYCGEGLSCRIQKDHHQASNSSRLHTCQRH
Sequence of Fibroblast growth factor 10 (Homo sapiens) (O15520 whole entry, looked up): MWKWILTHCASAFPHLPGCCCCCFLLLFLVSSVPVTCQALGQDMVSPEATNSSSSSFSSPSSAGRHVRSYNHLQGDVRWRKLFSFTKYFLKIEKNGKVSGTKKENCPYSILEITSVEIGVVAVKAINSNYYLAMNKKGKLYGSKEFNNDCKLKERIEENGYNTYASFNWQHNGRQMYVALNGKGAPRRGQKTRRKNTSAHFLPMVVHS
Sequence of Epidermal growth factor receptor (Homo sapiens) (P00533 whole entry, looked up): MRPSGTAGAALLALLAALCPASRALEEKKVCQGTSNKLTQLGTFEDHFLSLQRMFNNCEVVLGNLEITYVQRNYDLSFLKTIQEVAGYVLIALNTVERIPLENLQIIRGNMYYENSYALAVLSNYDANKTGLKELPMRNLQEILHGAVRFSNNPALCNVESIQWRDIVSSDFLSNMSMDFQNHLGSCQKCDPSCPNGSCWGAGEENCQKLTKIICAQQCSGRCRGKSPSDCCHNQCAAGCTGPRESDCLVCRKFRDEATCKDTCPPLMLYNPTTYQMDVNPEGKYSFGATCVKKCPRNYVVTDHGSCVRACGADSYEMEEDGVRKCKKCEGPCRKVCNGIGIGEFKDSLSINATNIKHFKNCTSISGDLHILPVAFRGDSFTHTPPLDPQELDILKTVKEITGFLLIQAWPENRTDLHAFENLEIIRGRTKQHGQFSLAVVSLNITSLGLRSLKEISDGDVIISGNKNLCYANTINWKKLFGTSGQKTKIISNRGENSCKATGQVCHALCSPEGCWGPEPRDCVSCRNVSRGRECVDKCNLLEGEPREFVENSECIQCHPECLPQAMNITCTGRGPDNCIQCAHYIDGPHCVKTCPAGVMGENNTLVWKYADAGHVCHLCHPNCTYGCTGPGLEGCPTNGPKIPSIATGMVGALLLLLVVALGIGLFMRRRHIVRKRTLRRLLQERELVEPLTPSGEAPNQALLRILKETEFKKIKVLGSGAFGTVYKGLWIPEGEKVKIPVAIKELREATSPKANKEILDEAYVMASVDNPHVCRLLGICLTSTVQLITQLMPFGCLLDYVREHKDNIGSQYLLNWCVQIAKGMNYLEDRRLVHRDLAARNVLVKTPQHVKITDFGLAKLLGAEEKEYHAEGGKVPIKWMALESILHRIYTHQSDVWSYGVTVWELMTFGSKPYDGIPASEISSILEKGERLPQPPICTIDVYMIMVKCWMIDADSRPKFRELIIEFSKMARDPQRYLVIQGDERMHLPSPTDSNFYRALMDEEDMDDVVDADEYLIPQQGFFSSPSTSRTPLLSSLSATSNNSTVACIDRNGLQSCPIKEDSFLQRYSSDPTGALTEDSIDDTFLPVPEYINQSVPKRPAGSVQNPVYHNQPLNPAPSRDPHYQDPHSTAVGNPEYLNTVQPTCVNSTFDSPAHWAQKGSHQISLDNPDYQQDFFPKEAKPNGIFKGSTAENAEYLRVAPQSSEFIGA
Sequence of Follistatin-related protein 3 (Homo sapiens) (O95633 whole entry, looked up): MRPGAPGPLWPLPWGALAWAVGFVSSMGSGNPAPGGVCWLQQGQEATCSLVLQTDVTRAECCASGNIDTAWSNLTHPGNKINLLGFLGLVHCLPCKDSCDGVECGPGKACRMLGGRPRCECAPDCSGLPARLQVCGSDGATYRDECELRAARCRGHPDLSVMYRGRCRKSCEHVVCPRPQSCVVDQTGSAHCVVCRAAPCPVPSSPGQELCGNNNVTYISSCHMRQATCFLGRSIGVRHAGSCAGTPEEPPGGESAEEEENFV

Take `C=CC[C@@H]1C=C[C@H](ON=C(C)CCN2CCCc3nc(C)c(C)cc32)[C@@H](CO)O1`: the composite z-score in assay [1] was 1.14; in [2], 0.381; in assay [3], 0.331; in assay [5] it was 1.01; in [6] it was 1.15; in assay [7], 0.759. In addition, the composite z-score in assay [8] was 1.47; in assay [9], 1.32; in [10] it was 2.04. The z-score in assay [4] was 0.0487 (inactive).

Consider `CC(=O)OC[C@H]1O[C@H](CC=NOC(C)CN2CCCc3nc(C)c(C)cc32)C=C[C@@H]1OC(C)=O` (stereo not given in full), for which the composite z-score in assay [1] is 0.104; in assay [2], -0.104; in [3] it was -0.457; in assay [5], 0.708; in assay [6], 0.961; in assay [7], 0.383. In addition, the composite z-score is 0.834 in assay [8], 0.578 in [9] and 0.8 in assay [10]. Moreover, in assay [4], the z-score was 0.184 (inactive).

Consider `C[C@@H]1CC[C@@H](C(=O)O)N[C@H]1c1cccc(N2CCOCC2)c1`, for which the composite z-score in assay [1] was 0.168; in assay [2], -0.191; in assay [3], -0.449; in assay [5], 0.631; in [6], 0.74; in [7], 0.797. Also, the composite z-score amounted to 0.409 in assay [8], 0.109 in [9] and 0.0223 in assay [10]. In addition, in assay [4], the z-score was -1.02 (inactive).

Turning to `COC(=O)CC=C[C@@H](C)[C@@H](C=NOC(C)CN1CCCCc2nc(C)c(C)cc21)NS(=O)(=O)c1ccc(C)cc1` (stereo not given in full), the composite z-score in [1] was 0.361; in [2] it was -0.0704; in assay [3], 0.0097; in [5], -0.129; in assay [6], 0.165; in assay [7], 1. The figures for the composite z-score in assay [8], in assay [9] and in assay [10] were 0.437, 0.846 and 1.15, respectively. Further, the z-score in assay [4] is -0.182 (inactive).

For `CCCC[C@H]1CN2[C@@H](CC[C@@H](C)[C@@H]2c2ccc(Br)cc2)C(=O)O1`, the composite z-score is 0.801 in assay [1]; -0.1 in assay [2]; -0.442 in [3]; 0.28 in [5]; 0.707 in [6]; 0.457 in assay [7]. Moreover, the composite z-score was found to be 0.562 in [8], 0.296 in assay [9] and 0.0442 in assay [10]. Further, the z-score in assay [4] is 0.541 (inactive).

As to `CCc1cc2c(nc1CC)CCN(CCC(C)=NOC(C)CN1CCCCc3nc(C)c(C)cc31)C2` (stereo not given), the composite z-score is 0.526 in assay [1]; -0.0521 in assay [2]; -0.215 in assay [3]; 0.628 in assay [5]; 1.25 in assay [6]; 0.81 in assay [7]. The composite z-score was 1.19 in assay [8], 0.841 in [9] and 1.31 in [10]. Besides, in assay [4], the z-score was -0.242 (inactive).

Turning to `CC1(C)O[C@H]2OC([C@H](O)CON3C(=O)c4ccccc4C3=O)[C@H](O)[C@H]2O1` (stereo not given in full), the composite z-score was -0.0933 in assay [1]; -0.467 in assay [2]; -0.562 in [3]; 0.0612 in [5]; 0.0618 in assay [6]; 0.237 in assay [7]. The composite z-score in assay [8] was 0.205; in assay [9], 0.46; in assay [10], -0.582. The z-score in assay [4] is 0.105 (inactive).

As to `COc1ccc(COC(=O)NN=C2C[C@@H](O)[C@@H](O)[C@@H]3[C@@H]4C(=O)N([C@@H](C)c5ccccc5)C(=O)[C@@H]4CC[C@H]23)cc1`, the composite z-score is -0.25 in assay [1]; -0.121 in assay [2]; 1.4 in [3]; -0.227 in assay [5]; -0.721 in assay [6]; -0.587 in [7]. For the same compound, the composite z-score is -0.131 in assay [8], -0.769 in assay [9] and 0.541 in [10]. Also, the z-score in [4] was 0.445 (inactive).

Turning to `COC(=O)[C@H](C)NC(=O)CCC1CC(OC(=O)NCc2cccc3ccccc23)CC2(CCCC(COC(=O)NCc3cccc(C(F)(F)F)c3)O2)O1` (stereo not given in full), the composite z-score was 0.988 in assay [1]; -0.0508 in assay [2]; -0.134 in [3]; 0.908 in assay [5]; 0.611 in assay [6]; 0.473 in [7]. In addition, the composite z-score in [8] is 0.677; in [9] it was 0.303; in assay [10], -0.108. In addition, in assay [4], the z-score is -1.39 (inactive).

Take `C#CCCCON=C1[C@H]2CCn3c(=O)n(Cc4cc5c(cc4Cl)OCO5)c(=O)n3[C@H]2[C@H](O)[C@@H]2O[C@H]12`: the composite z-score in [1] was 0.216; in [2] it was -0.23; in [3] it was -0.648; in [5] it was 0.914; in assay [6], 0.557; in assay [7] it was 0.664. Further, the composite z-score in assay [8] is 0.641; in assay [9], 0.541; in assay [10], 0.0951. The z-score in assay [4] is -0.0845 (inactive).

In the case of `CC(CCN1CCc2nc(-c3ccccc3)c(-c3ccccc3)cc2C1)=NOC(C)CN1CCCc2nc(C)c(C)cc21` (stereo not given), the composite z-score in assay [1] is 0.934; in assay [2], 0.196; in assay [3], -0.218; in assay [5], 0.942; in assay [6], 1.02; in assay [7], 0.603. The composite z-score is 1.02 in assay [8], 0.732 in assay [9] and 0.858 in assay [10]. Further, the z-score in assay [4] is 1.12 (inactive).

Turning to `CO[C@H]1COC(=O)[C@H](C)COC(=O)[C@@H](OCc2ccccc2)C=C[C@@H]1C`, the composite z-score is -0.0072 in assay [1]; -0.386 in assay [2]; -0.743 in [3]; 0.083 in assay [5]; -0.357 in assay [6]; 0.274 in [7]. Besides, the composite z-score in assay [8] is -0.266; in [9], 0.32; in assay [10], 0.251. Also, in [4], the z-score is 0.0228 (inactive).

As to `COC(=O)[C@@H]1CC[C@H](C)[C@@H](c2ccc(C)cc2)N1C(=O)c1ccc(C=NOC[C@H]2O[C@H](c3ccccc3)C=C[C@@H]2Oc2ccc(OC)cc2)cc1`, the composite z-score in assay [1] was 0.198; in [2], -0.0428; in assay [3], -0.32; in assay [5], 0.3; in [6], -0.245; in assay [7], 0.331. In addition, the composite z-score was -0.189 in assay [8], 0.15 in [9] and 1.24 in assay [10]. Also, the z-score in [4] is -0.0767 (inactive).

As to `CC(=O)OC[C@H]1O[C@@H](ON=C2[C@H]3CCn4c(=O)n(-c5ccccc5)c(=O)n4[C@H]3[C@H](O)[C@@H]3O[C@H]23)[C@H](OC(C)=O)[C@@H](OC(C)=O)[C@@H]1OC(C)=O`, the composite z-score in assay [1] was 0.242; in assay [2], -0.425; in assay [3] it was -0.43; in assay [5] it was 0.614; in assay [6] it was 0.913; in assay [7], 0.519. Further, the composite z-score in assay [8] was 0.387; in assay [9], 0.731; in [10], -0.1. The z-score in assay [4] is 0.764 (inactive).

For the compound `CCOC(=O)CCN1C(=O)[C@H]2[C@H]3[C@H](O)[C@H](O)CC(=O)[C@@H]3CC[C@H]2C1=O`, the composite z-score in assay [1] was 0.414; in assay [2], -0.0674; in assay [3], -0.834; in [5], 1.1; in assay [6], 0.917; in [7], 0.591. Also, the values for the composite z-score in assay [8], in [9] and in assay [10] were 1.15, 0.935 and -0.37, respectively. In addition, the z-score in assay [4] is 0.283 (inactive).

For the compound `COC(=O)[C@@H]1CC[C@H](C)[C@@H](c2ccc(Br)cc2)N1C[C@H](O)CN=[N+]=[N-]`, the composite z-score in assay [1] was 0.0722; in [2] it was -0.234; in assay [3], 0.0248; in [5], 0.248; in assay [6], -0.154; in assay [7], 0.385. Further, the composite z-score in [8] was -0.347; in assay [9], -0.148; in [10], 0.616. Besides, in [4], the z-score was -0.812 (inactive).
